Test results: PubChem BioAssay (NCATS)
Records with an inconclusive call do not appear. The source made the active and inactive calls. Calls come from the whole dose curve; as a rule, active = well fitted curve in the direction sought with a large enough effect; inconclusive = small, poorly fitted or top-dose-only effect, or another doubt; inactive = no such curve, though single readings can be large; an effect the other way counts as inactive or inconclusive. Where a SMILES comes first, the peptide text is derived from it. Bridges are numbered along the chain shown (N, C = ends). [ ]: non-standard residue; d: D form. hArg = N=C(N)NCCCC[C@H](N)C(=O)O; Mpa = O=C(O)CCS

Key:
MKL-1 = assay: qHTS assay to identify novel small-molecules to repurpose for Merkel cell carcinoma treatment (AID 1296009); conditions: MCC and control cell lines, CellTiter-Glo viability, 72 h; series mostly up to 46 µM; note: nearly all actives have a fitted effect of over 60% in size
Procedure, shortened: (§1)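 Cell viability, measured as CellTiter-Glo luminescence, was normalized between DMSO and no-cell wells. The cells had been exposed to 8- or 11-point compound dilutions for 72 hr at 37 degree celsius.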

MKL-2 = assay: as above; conditions: MCC and control cell lines, CellTiter-Glo viability, 72 h; series mostly up to 46 µM
Procedure, shortened: as §1

NIH3T3 = assay: as above; conditions: MCC and control cell lines, CellTiter-Glo viability, 72 h; at 44.8 µM (top of the series) unless noted
Procedure, shortened: as §1

UISO = assay: as above; conditions: MCC and control cell lines, CellTiter-Glo viability, 72 h; series mostly up to 46 µM
Procedure, shortened: as §1

WaGa = assay: as above; conditions: MCC and control cell lines, CellTiter-Glo viability, 72 h; series mostly up to 46 µM
Procedure, shortened: as §1

C33A = assay: Primary qHTS to identify gynecologic anti-cancer compounds using libraries of approved drugs and bioactive compounds (AID 1345084); conditions: Gynecologic cancer cell panel viability, ATPlite luminescence, 48 h; series mostly up to 57.5 µM; note: nearly all actives have a fitted effect of over 55% in size
Procedure, shortened: (§2)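 Cytotoxicity screen measuring ATP content by luciferase luminescence. Each compound is applied at five concentrations for 48 h at 37 C with 5% CO2.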

CASKI = assay: as above; conditions: Gynecologic cancer cell panel viability, ATPlite luminescence, 48 h; series mostly up to 57.5 µM
Procedure, shortened: as §2

Es-2 = assay: as above; conditions: Gynecologic cancer cell panel viability, ATPlite luminescence, 48 h; series mostly up to 57.5 µM
Procedure, shortened: as §2

HeLa = assay: as above; conditions: Gynecologic cancer cell panel viability, ATPlite luminescence, 48 h; series mostly up to 57.5 µM
Procedure, shortened: as §2

CAOV3 = assay: as above; conditions: Gynecologic cancer cell panel viability, ATPlite luminescence, 48 h; series mostly up to 57.5 µM
Procedure, shortened: as §2

Measured: outcome

OCc1ccc(Cl)cc1Cl
not listed: CAOV3
inactive: all other assays above

CC(=O)OCC(COC(C)=O)OC(C)=O
inactive: all assays above

CCN(CC)C(=O)c1cccc(C)c1
inactive: all assays above

O=C(O)C(S)C(S)C(=O)O (stereo unspecified)
inactive: all assays above

CCCNC(C)C(=O)Nc1c(C)csc1C(=O)OC (stereo unspecified)
inactive: all assays above

Cc1c(C(=O)NCCO)[n+](=O)c2ccccc2n1[O-]
inactive: all assays above

O=C(CN1CCNCC1)NC1CCCCC1
inactive: MKL-1 | MKL-2 | NIH3T3 inactive; activator | UISO | WaGa | C33A | CAOV3 | CASKI | Es-2 | HeLa

Nc1ccc(C(=O)Oc2ccccc2)c(O)c1
inactive: all assays above

Cc1ncc(CO)c(CN)c1O
inactive: all assays above

NS(=O)(=O)c1ccc(NC(=O)CCC(=O)O)cc1
inactive: all assays above

CC(=O)N1C[C@H](O)C[C@H]1C(=O)O
inactive: all assays above

CCOC(=O)OC(C)OC(=O)[C@@H]1N2C(=O)[C@@H](NC(=O)[C@H](N)c3ccccc3)[C@H]2SC1(C)C (stereo partly specified)
inactive: all assays above

C[n+]1ccccc1/C=N/O
inactive: all assays above

C=CCN1C[C@H](C(=O)N(CCCN(C)C)C(=O)NCC)C[C@@H]2c3cccc4[nH]cc(c34)C[C@H]21
inactive: all assays above

NC(=O)NC1NC(=O)NC1=O (stereo unspecified)
inactive: all assays above

NC(=O)NS(=O)(=O)c1ccc(N)cc1
inactive: all assays above

CCCCCC(N)=O
inactive: all assays above

CN(C(=O)c1c(O)c2ccccc2n(C)c1=O)c1ccccc1
inactive: all assays above

C[N+](C)(C)CC(O)CC(=O)[O-] (stereo unspecified)
inactive: all assays above

CC(=O)N(CC(O)CN(C(C)=O)c1c(I)c(C(=O)NCC(O)CO)c(I)c(C(=O)NCC(O)CO)c1I)c1c(I)c(C(=O)NCC(O)CO)c(I)c(C(=O)NCC(O)CO)c1I (stereo unspecified)
inactive: all assays above

FC(F)(F)C(Cl)Br (stereo unspecified)
inactive: all assays above

Cc1onc(-c2ccccc2)c1-c1ccc(S(N)(=O)=O)cc1
not listed: C33A
inactive: all other assays above

O=C1c2ccccc2S(=O)(=O)N1CCCCN1CCN(c2ncccn2)CC1
inactive: all assays above

COC(=O)c1ccc(O)cc1
inactive: all assays above

O=c1[nH]c(=O)n([C@H]2C[C@H](O)[C@@H](CO)O2)cc1I
not listed: UISO | CAOV3
inactive: all other assays above

O=C(O)c1ccc[n+]([O-])c1
inactive: all assays above

Cc1ccsc1/C=C/C1=NCCCN1C
inactive: all assays above

O=C(OOC(=O)c1ccccc1)c1ccccc1
inactive: all assays above

CC(C)c1cc2c(cc1S(=O)(=O)O)[C@@]1(C)CCC[C@@](C)(C(=O)O)[C@@H]1CC2
inactive: all assays above

CC(=O)Nc1ccccc1
inactive: all assays above

O=C(CCBr)N1CCN(C(=O)CCBr)CC1
inactive: all assays above

O=C(c1ccccc1)C(O)c1ccccc1 (stereo unspecified)
inactive: all assays above

COc1ccc(C(=O)N2CCN(CC(=O)N3CCOCC3)CC2)cc1
inactive: all assays above

NC(N)=NS(=O)(=O)c1ccc(N)cc1
inactive: all assays above

COc1cc(O)cc(O)c1
not listed: NIH3T3
inactive: all other assays above

CC1CCN(CCCC(=O)c2ccc(F)cc2)CC1
not listed: NIH3T3
inactive: all other assays above

NC(=O)CCCCC1CCSS1 (stereo unspecified)
not listed: NIH3T3
inactive: all other assays above

NC(=O)CC[C@@H](N)C(=O)O
not listed: NIH3T3
inactive: all other assays above

O=C1CC[C@@H](C(=O)O)N1
not listed: NIH3T3
inactive: all other assays above

CC(=O)Oc1cccc(C)c1
not listed: NIH3T3
inactive: all other assays above

CCN(CC)CCOC(=O)C(c1ccccc1)c1ccccc1
not listed: NIH3T3
inactive: all other assays above

Cc1c(N(C)C)c(=O)n(-c2ccccc2)n1C
not listed: NIH3T3
inactive: all other assays above

CC[N+](CC)(CC(=O)Nc1c(C)cccc1C)Cc1ccccc1
not listed: NIH3T3
inactive: all other assays above

O=c1[nH]c(=O)c2ccccc2o1
not listed: NIH3T3
inactive: all other assays above

NC(=O)[C@@H]1CSSCCC(=O)N[C@@H](CCCCN=C(N)N)C(=O)NCC(=O)N[C@@H](CC(=O)O)C(=O)N[C@@H](Cc2c[nH]c3ccccc23)C(=O)N2CCC[C@H]2C(=O)N1 ([Mpa][hArg]GDWPC-NH2; disulfide 1-7)
not listed: NIH3T3
inactive: all other assays above

O=C(/C=C/c1ccc(O)c(O)c1)O[C@@H]1C[C@@](OC(=O)/C=C/c2ccc(O)c(O)c2)(C(=O)O)C[C@@H](O)[C@@H]1O
not listed: NIH3T3
inactive: all other assays above

Cc1ccc(S(=O)(=O)NC(=O)NC2CCCCCCC2)cc1
not listed: NIH3T3
inactive: all other assays above

CC(=O)NCc1c(I)c(NC(C)=O)c(I)c(C(=O)O)c1I
not listed: NIH3T3
inactive: all other assays above

CCCCCCCCCCC(CO)CCCCCCCC (stereo unspecified)
not listed: NIH3T3
inactive: all other assays above

Cc1cc(C)c(NC(=O)CN(CC(=O)O)CC(=O)O)c(C)c1Br
not listed: NIH3T3
inactive: all other assays above

CCOc1ccccc1O[C@H](c1ccccc1)[C@H]1CNCCO1
not listed: NIH3T3
inactive: all other assays above

CC(O)CCCCn1c(=O)c2c(ncn2C)n(C)c1=O (stereo unspecified)
not listed: NIH3T3
inactive: all other assays above

CC(=O)Nc1cccc(O)c1
not listed: NIH3T3
inactive: all other assays above

CCc1nnc(NS(=O)(=O)c2ccc(N)cc2)s1
not listed: NIH3T3
inactive: all other assays above

CCCCCCCCCCCCCCCCC(C(=O)O)C(O)(CC(=O)O)C(=O)O (stereo unspecified)
not listed: NIH3T3
inactive: all other assays above

O=C1c2cccc(O)c2C(=O)c2c(O)cccc21
not listed: NIH3T3
inactive: all other assays above

CC(=O)Nc1ccc(OCCOCCOc2ccc(NC(C)=O)cc2)cc1
not listed: NIH3T3
inactive: all other assays above

COc1ccccc1OC(=O)Oc1ccccc1OC
not listed: NIH3T3
inactive: all other assays above

CC(=O)[C@@]1(O)CC[C@H]2[C@@H]3C[C@H](C)C4=CC(=O)C=C[C@]4(C)[C@@]3(F)[C@@H](O)C[C@@]21C
not listed: NIH3T3
inactive: all other assays above

CN[C@@H]1[C@H](O)[C@H](NC)[C@H]2O[C@@]3(O)C(=O)C[C@@H](C)O[C@H]3O[C@@H]2[C@H]1O
not listed: NIH3T3
inactive: all other assays above

COC(=O)c1ccccc1C(=O)c1ccc(OCCN2CCCCC2)cc1
not listed: NIH3T3
inactive: all other assays above

O=C(O)Cc1ccc(CCNS(=O)(=O)c2ccc(Cl)cc2)cc1
not listed: NIH3T3
inactive: all other assays above

Cc1ccsc1C(=CCCN1CCC[C@@H](C(=O)O)C1)c1sccc1C
not listed: NIH3T3
inactive: all other assays above

CC(C(=O)O)c1ccc2c(c1)Cc1cccnc1O2 (stereo unspecified)
not listed: NIH3T3
inactive: all other assays above

Cn1c(=O)c2c(ncn2CCO)n(C)c1=O
not listed: NIH3T3
inactive: all other assays above

Cc1cc(OI)c(C(C)C)cc1-c1cc(C(C)C)c(OI)cc1C
not listed: NIH3T3
inactive: all other assays above

CN1CCN(C(=O)C2CCCCC2)CC1
not listed: NIH3T3
inactive: all other assays above

COc1ccc2cc(CCC(C)=O)ccc2c1
not listed: NIH3T3
inactive: all other assays above

CC(C)(C)NCC(O)COc1cccc2c1CCC(=O)N2 (stereo unspecified)
not listed: NIH3T3
inactive: all other assays above

CC(CSC(=O)c1ccccc1)C(=O)N1C[C@@H](Sc2ccccc2)C[C@H]1C(=O)O (stereo partly specified)
not listed: NIH3T3
inactive: all other assays above

CC(C)=CCC[C@@](C)(O)[C@H]1CC=C(C)CC1
not listed: NIH3T3 | HeLa
inactive: all other assays above

Cc1ccc(S(=O)(=O)NC(=O)NC2CCCCC2)cc1
not listed: NIH3T3
inactive: all other assays above

CN[C@@H]1[C@@H](O)[C@@H](O[C@@H]2[C@H](O)[C@H](O[C@H]3OC(CN)=CC[C@H]3N)[C@@H](N)C[C@H]2N)OCC1(C)O (stereo partly specified)
not listed: NIH3T3
inactive: all other assays above

C[N+](C)(C)CC[N+]1(C)Cc2c(Cl)c(Cl)c(Cl)c(Cl)c2C1
not listed: NIH3T3
inactive: all other assays above

CCN(CC)CC1CCCCN1CC(=O)N1c2ccccc2C(=O)Nc2cccnc21 (stereo unspecified)
not listed: NIH3T3
inactive: all other assays above

C[C@H]1COc2c(C3(N)CC3)c(F)cc3c(=O)c(C(=O)O)cn1c23
not listed: NIH3T3
inactive: all other assays above

C[C@@H]1CCC[C@H](C)N1
not listed: NIH3T3
inactive: all other assays above

CCCCCCCCCCCCCCCCN
not listed: NIH3T3
inactive: all other assays above
